According to the supplement of paper PMC9177965:

Tested on: HT29 RNF43 G659fs (RNF43 659mut, CRISPR-edited)
Test: cell viability activity relative to DMSO (negative = inhibition); higher = more viable cells (less growth inhibition)
Details: 5 µM; 96 h
Experimental: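 Broad Repurposing Library primary screen at a single dose of 5 uM. HT29 sg-Ctrl and HT29 RNF43 G659fs CRISPR-edited isogenic cells were seeded at 2500 cells/well in 384-well plates in duplicate and treated for 96 h. Viability was read by CellTiter-Glo and reported as % activity relative to DMSO, with MG132 as the positive control (negative = growth inhibition).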

| Compound | cell viability activity |
| --- | --- |
| COc1cc([C@@H]2c3cc4c(cc3[C@@H](O[C@@H]3O[C@@H]5CO[C@@H](C)O[C@H]5[C@H](O)[C@H]3O)[C@H]3COC(=O)[C@H]23)OCO4)cc(OC)c1OP(=O)(O)O | -25.3% |
| CN1CCN(Cc2ccc(-c3cnc4[nH]cc(-c5ccc6[nH]ccc6c5)c4c3)cc2)CC1 | -90.1% |
| CCN(CC)C(=S)SSC(=S)N(CC)CC | -79.2% |
| CN(c1ccccc1CNc1nc(Nc2ccc3c(c2)CC(=O)N3)ncc1C(F)(F)F)S(C)(=O)=O | -45.3% |
| COc1ccc(C[C@H](NC(=O)[C@H](C)NC(=O)CN2CCOCC2)C(=O)N[C@@H](Cc2ccccc2)C(=O)[C@@]2(C)CO2)cc1 | -95.4% |
| O=C(Cc1ccc(-c2ccc(OCCN3CCOCC3)cc2)cn1)NCc1ccccc1 | -59.4% |
| COc1cccc2c1C(=O)c1c(O)c3c(c(O)c1C2=O)C[C@@](O)(C(=O)CO)C[C@@H]3O[C@H]1C[C@H](N)[C@@H](O)[C@H](C)O1 | -93.5% |
| CC[C@@]1(O)C(=O)OCc2c1cc1n(c2=O)Cc2c-1nc1cc(F)c(C)c3c1c2[C@@H](N)CC3 | -91.7% |
| CN1CC[C@H](c2c(O)cc(O)c3c(=O)cc(-c4ccccc4Cl)oc23)[C@H](O)C1 | -83.4% |
| CC(=O)c1c(C)c2cnc(Nc3ccc(N4CCNCC4)cn3)nc2n(C2CCCC2)c1=O | -37.2% |
| O=[N+]([O-])c1ccc2c(c1)S(=O)(=O)C=C2 | -95% |
| COc1ccc(NC(=O)c2ccc(-c3ccc(-c4noc(C)n4)cc3C)cc2)cc1OCCN(C)C | -93.7% |
| CCNC(=O)c1noc(-c2cc(C(C)C)c(O)cc2O)c1-c1ccc(CN2CCOCC2)cc1 | -86.6% |
| Cc1ccc(-n2nc(C(C)(C)C)cc2NC(=O)NCc2cc(F)ccc2Oc2ccc3c(cnn3CCO)c2)cc1 | -36.7% |
| Clc1ccc(C2(c3ccc(-c4cn[nH]c4)cc3)CCNCC2)cc1 | -71.5% |
| O=c1[nH]cc(F)c(=O)[nH]1 | -32.3% |
| COc1cc(/C=C/C(=O)CC(=O)/C=C/c2ccc(O)c(OC)c2)ccc1O | -87.7% |
| COc1ccc2c(O[C@@H]3C[C@H]4C(=O)N[C@]5(C(=O)NS(=O)(=O)C6CC6)C[C@H]5/C=C\CCCCN(C)C(=O)[C@@H]4C3)cc(-c3nc(C(C)C)cs3)nc2c1C | -30% |
| COc1cccc(OCCCN)c1-c1cc(Nc2cnc(C#N)cn2)n[nH]1 | -78.2% |

| Compound | cell viability activity |
| --- | --- |
| O=C(Nc1ccncc1)Nc1ccc(-c2nc(N3CCOCC3)nc(N3C4CCC3COC4)n2)cc1 | -64.5% |
| CCN1CCN(Cc2ccc(Nc3ncc(F)c(-c4cc(F)c5nc(C)n(C(C)C)c5c4)n3)nc2)CC1 | -49.8% |
| CNC(=O)c1ccccc1Nc1nc(Nc2ccc3c(c2OC)CCC[C@H](N2CCN(CCO)CC2)C3)ncc1Cl | -89.4% |
| CCCCNc1ncc2c(-c3ccc(CN4CCN(C)CC4)cc3)cn([C@H]3CC[C@H](O)CC3)c2n1 | -89.4% |
| CC(C)[C@H](C(=O)Nc1ccc(C(=O)NO)cc1)c1ccccc1 | -95% |
| O=C(CCCCCCNC(=O)c1cnc(N(c2ccccc2)c2ccccc2)nc1)NO | -34.4% |
| Cn1nccc1Nc1nccc(-c2ccn([C@H](CO)c3ccc(Cl)c(F)c3)c(=O)c2)n1 | -54.6% |
| CC(C)C[C@@H](C=O)NC(=O)[C@H](CC(C)C)NC(=O)[C@H](CC(C)C)NC(=O)OCc1ccccc1 | -96.9% |
| CCS(=O)(=O)Nc1ccc2[nH]c(O)c(C(=Nc3ccc(CN4CCCCC4)cc3)c3ccccc3)c2c1 | -77.1% |
| Cc1ncc(NC(=O)c2ccc(CN3CCN(C)CC3)c(C(F)(F)F)c2)cc1Nc1nccc(-c2cccnc2)n1 | -33.9% |
| O=C(/C=C/c1cccc(S(=O)(=O)Nc2ccccc2)c1)NO | -88.3% |
| COc1cc(NC(C)CCCN)c2ncccc2c1 (configuration not stated) | -52.7% |
| COc1cc2c(Nc3ccc(Cl)c(Cl)c3F)ncnc2cc1OC[C@@H]1C[C@@H]2CN(C)C[C@@H]2C1 | -90.6% |
| CN(C)C/C=C/C(=O)Nc1cccc(C(=O)Nc2cccc(Nc3ncc(Cl)c(-c4c[nH]c5ccccc45)n3)c2)c1 | -91.7% |
| O=P(O)(O)C(O)(Cn1ccnc1)P(=O)(O)O | -39.2% |
| CNc1nc(-c2ccc3c(N)n[nH]c3c2)cc(N2C[C@@H](C(=O)NC3CCCCC3)CC[C@H]2C)n1 | -31.4% |
| COc1ccc(S(=O)(=O)N(C(C)=O)c2ccccc2/C=C/c2cc[n+]([O-])cc2)cc1 | -65.7% |
| COc1cc(-c2ncn(/C=C/C(=O)OC(C)C)n2)cc(C(F)(F)F)c1 | -69.7% |
